Consider 40 compounds from PubChem BioAssay (Tox21).

Inconclusive results are not listed. Entries that show only a call come without a potency. Active and inactive are the calls of the source. Calls come from the whole dose curve; as a rule, active = well fitted activation curve with a large enough effect in the repeat runs; inconclusive = weak or mixed curves; inactive = flat fitted curve, though single readings scatter.
Potency is the fitted concentration of half-maximal effect.

The nature of this assay: A CellTox Green Cytotoxicity Assay to monitor cytotoxicity in HEK293 cells - 32 hour (AID 1224881). Note: nearly all actives have a fitted effect of over 40% in size. The conditions noted are these: CellTox Green fluorescence; series mostly up to 76.8 µM. From the text: National Center for Advancing Translational Sciences [NCATS]
NIH Chemical Genomics Center [NCGC]
U.S. Environmental Protection Agency [EPA]
National Institutes of Environmental Health Sciences [NIEHS]
National Toxicology Program [NTP]
Cell-based models are critical for drug discovery. Determining the natural cytotoxic effects resulting from test compounds is an essential research activity. A CellTox Green Cytotoxicity Assay to monitor cytotoxicity in real time of continues cell culture during 40 hours of the compound treatment was used to screen Tox21 10K library compounds in Hek293 cells. CellTox Green Cytotoxicity Assay is a nonlytic, homogeneous, biofluorescent method to measure cytotoxicity in cell culture after experimental manipulation. The assay system uses a proprietary asymmetric cyanine dye that is excluded from viable cells but preferentially stains the dead cell's DNA. […] Viable cells produce no appreciable increases in fluorescence. Therefore, the fluorescence signal produced by the binding interaction with dead cell DNA is proportional to cytotoxicity.
The mixture of Hek293 cell suspension and reagents were dispensed at 600cells/6 ul/well in 1536-well tissue culture treated black solid bottom plates using a Multidrop dispenser. After the assay plates were incubated at a 37 C/5% CO2 incubator for 5 hours, 23 nL of compounds dissolved in DMSO, positive and negative controls was transferred to the assay plate by a pintool work station. The plates were incubated at 37 C for 40 hours. The fluorescence intensity were measured at 0h, 8h, 16h, 24h, 32h and 40h time points using ViewLux plate reader during compound treatment.
`c1ccc(-c2nn[nH]n2)cc1`: the Potency result was “inactive”.
As to `C[C@@H](O)C(=O)O`, the Potency entry is “inactive”.
In the case of `CC1CC(=O)CC(C)(C)C1` (stereo not given), the Potency entry was “inactive”.
For `COC(=O)CCCCC(=O)O`, the Potency result is “inactive”.
On the same count and under the same terms, for `COP(=O)(O)OP(=O)(O)OC` the value was “inactive”.
Consider `CCOc1cccc(N)c1`, for which the Potency result was “inactive”.
Regarding `N#CCC(=O)NN`, the Potency entry is “inactive”.
`CO[C@@]1(NC(=O)Cc2cccs2)C(=O)N2C(C(=O)O)=C(COC(N)=O)CS[C@@H]21`: the Potency entry is “inactive”.
For the compound `CC(O)COC(C)(C)C` (stereo not given), the Potency result was “inactive”.
Consider `COC(=O)c1cc(Cl)cc(Cl)c1`, for which the Potency entry is “inactive”.
Take `CC(C)CCOC(=O)c1ccccc1`: the Potency result is “inactive”.
As for `O=C(CN1CCNCC1)NC1CCCCC1`, the Potency result was “inactive”.
For the compound `CO/N=C(/C(=O)N[C@@H]1C(=O)N2C(C(=O)[O-])=C(C[n+]3ccn4ncccc43)CS[C@H]12)c1nsc(N)n1`, the Potency entry is “inactive”.
Take `CCN(CC)CCN`: the Potency result was “inactive”.
Still for that read-out and setting: for `O=C=NCC1CCCC(CN=C=O)C1` (stereo not given) the value was “inactive”; for `O/N=C/C=N/O`, “inactive”; for `COS(=O)(=O)O`, “inactive”.
As to `O=C(Cn1ccnc1[N+](=O)[O-])NCc1ccccc1`, the Potency result is “inactive”.
Take `ONc1ccccc1`: the Potency result was “inactive”.
On to `CN(C)CCCO[C@@H]1[C@H]2OC(C)(C)O[C@H]2O[C@@H]1C(O)CO` (stereo not given in full), for which the Potency result was “inactive”.
Turning to `OCC(O)CN1CCN(c2ccccc2)CC1` (stereo not given), the Potency entry is “inactive”.
On the same count and under the same terms, for `CCCCOCC(C)O` (stereo not given) the value was “inactive”; for `C=CCCCCCCCC`, “inactive”; for `C[Si]1(C)O[Si](C)(C)O[Si](C)(C)O[Si](C)(C)O[Si](C)(C)O1`, “inactive”.
As to `CCCC(=O)Nc1ccc(OCC(O)CNC(C)C)c(C(C)=O)c1` (stereo not given), the Potency entry is “inactive”.
As for `CN1C[C@@H]2C[C@H]1CN2c1cc2c(cc1F)c(=O)c(C(=O)O)cn2C1CC1`, the cytotoxicity increase is -7.04% [at 15.8 µM] (inactive).
Consider `CC1c2ccccc2CN1NC(=O)c1ccc(Cl)c(S(N)(=O)=O)c1` (stereo not given), for which the Potency entry was “inactive”.
`C=C(C)[C@@H]1CC=C(C)C(=O)C1`: the Potency result is “inactive”.
Consider `COC(=O)/C=C\C(=O)O`, for which the Potency entry is “inactive”.
With `CC(C)[C@H]1CC[C@H](C)C[C@@H]1O`, the Potency entry is “inactive”.
Still for that read-out and setting: with `Cc1cccc(Cl)c1` the entry was “inactive”.
`C=CCCCCCCCCC(=O)OCCCC`: the Potency result is “inactive”.
`CCO[Si](CC)(OCC)OCC`: the Potency result was “inactive”.
For the compound `COc1cc(/C=C/C(N)=O)cc(OC)c1OC`, the Potency entry was “inactive”.
On to `C=C(C)c1cccc(C(C)(C)N=C=O)c1`, for which the Potency entry was “inactive”.
With `O=C1OCCO1`, the Potency was 0.366 µM (active).
The same measure, in the same setting: for `CSc1cnccn1` the value was “inactive”; for `CCC(=O)Oc1ccc2c(c1)CC[C@@H]1[C@@H]2CC[C@@]2(C)[C@H]1C[C@@H](OC(=O)CC)[C@@H]2OC(=O)CC`, “inactive”; for `O=C(NCN1CCOCC1)c1cnccn1`, “inactive”.
Turning to `O=C(O)CSCC(=O)NC1CCSC1=O` (stereo not given), the Potency entry is “inactive”.
